Results filed as inconclusive are left out. The source made the active and inactive calls. Calls come from the whole dose curve; as a rule, active = well fitted inhibition curve with a large enough effect; inconclusive = small, poorly fitted or top-dose-only effect; inactive = no such curve, though single readings can be large or run the other way.
Target: Papain (Carica papaya) (UniProt P00784)
Assay: Primary qHTS assay for inhibitors of the protease papain (AID 1645873);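 note: papain turnover of Z-FR-AMC read as the AMC fluorescence gain over 10 min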
Details: papain Z-FR-AMC cleavage, AMC fluorescence; series mostly up to 49.8 µM; activity change, negative = inhibition: at the top concentration
% is set by controls: 0 for no effect and ±100 for the full control effect; potency is the fitted concentration of half-maximal effect.

Papain (Carica papaya), sequence (P00784 whole entry, looked up): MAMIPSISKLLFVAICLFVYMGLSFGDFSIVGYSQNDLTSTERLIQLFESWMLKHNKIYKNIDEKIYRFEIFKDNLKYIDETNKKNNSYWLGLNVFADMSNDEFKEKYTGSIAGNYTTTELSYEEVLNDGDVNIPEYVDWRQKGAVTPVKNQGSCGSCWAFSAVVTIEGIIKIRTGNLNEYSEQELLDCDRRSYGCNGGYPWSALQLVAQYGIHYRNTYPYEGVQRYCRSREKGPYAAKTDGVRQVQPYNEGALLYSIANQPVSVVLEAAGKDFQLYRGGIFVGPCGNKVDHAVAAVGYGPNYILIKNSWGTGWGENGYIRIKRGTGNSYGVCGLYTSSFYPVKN

Compound	Potency	activity change, negative = inhibition
CCCC[C@@]1(C2CCCC2)Cc2cc(OCC(=O)O)c(Cl)c(Cl)c2C1=O	25.1 µM (active)	
N[C@@H](CCCC(=O)O)C(=O)O		6.39% (inactive)
CN(C)S(=O)(=O)c1ccc2c(c1)/C(=C/c1cc3c([nH]1)CCCC3)C(=O)N2		-1.71% (inactive)
NC(N)=NC(N)=Nc1cccc(Cl)c1		1.17% (inactive)
CCCCCCCCCCCCCCSCC(=O)O		-6.75% (inactive)
O[Si](CCCN1CCCCC1)(c1ccc(F)cc1)C1CCCCC1 (stereo not drawn)		2.61% (inactive)
C=CCN1CCc2cc(O)c(O)cc2C(c2ccccc2)C1 (stereo not drawn)		-14.7% (inactive)
CCCn1c(=O)c(C)cn2nc(N)nc12	28.2 µM (active)	
CC(=O)N[C@@H](Cc1c[nH]c2ccccc12)C(=O)OCc1cc(C(F)(F)F)cc(C(F)(F)F)c1		-6.93% (inactive)
Nc1ncnc2c1ncn2C1CCCC1		-5.13% (inactive)
CC(N)=NCCCC[C@@H](N)C(=O)O		2.79% (inactive)
O=C(O)C1CCCNC1 (stereo not drawn)		-6.93% (inactive)
CC(O)C(O)[C@H]1CNc2nc(N)[nH]c(=O)c2N1 (stereo partly drawn)	25.1 µM (active)	
CCn1c(=O)[nH]c2cc(Cl)c(Cl)cc21		-10.2% (inactive)
CCCCCCCCCCC/C=C\C(C)(C)/C=C\CCCC(=O)O		-2.61% (inactive)
CC1CCN(CC[C@H]2CCCN2S(=O)(=O)c2cccc(O)c2)CC1		-15.8% (inactive)
O=C(O)c1ccccc1Nc1cccc(OCc2ccc3ccccc3n2)c1		49.2% (inactive)

Compound	Potency	activity change, negative = inhibition
C[C@@H](NCCc1ccc(O)cc1)[C@@H](O)c1ccc(O)cc1		7.83% (inactive)
Oc1ccc(/C=C/c2ccc(/C=C/c3ccc(O)cc3)c(Br)c2)cc1		216% (inactive)
N[C@@H](Cc1ccc(O)c(I)c1)C(=O)O		-14.9% (inactive)
COc1ccccc1N1CCN(CCCNc2c(C)c(=O)n(C)c(=O)n2C)CC1		-0.45% (inactive)
CCCc1c(-c2ccc(O)cc2)nn(-c2ccc(O)cc2)c1-c1ccc(O)cc1		27.9% (inactive)
CN(C)CCCc1cc(C(=O)Nc2ccc(-c3ccncc3)cc2)ccc1O		-9.27% (inactive)
CC[n+]1c(/C=C/C=C2/N(C)c3ccccc3C2(C)C)sc2ccccc21		-2.43% (inactive)
N=C(N)c1ccc(OCCCCCOc2ccc(C(=N)N)cc2)cc1 (tested in a mixture with another compound)		5.85% (inactive)
Oc1cc(O)c2c(c1)O[C@H](c1ccc(O)c(O)c1)[C@@H](O)C2		-4.23% (inactive)
NC[C@@H]1O[C@H](c2ccccc2)Cc2c1ccc(O)c2O		5.01% (inactive)
Cc1cc(Cn2cnc3c2C[C@@H](C(=O)O)N(C(=O)C(c2ccccc2)c2ccccc2)C3)ccc1N		-0.63% (inactive)
O=C(O)C1=CC(=C(c2ccc(O)c(C(=O)O)c2)c2ccc(O)c(C(=O)O)c2)C=CC1=O	7.94 µM (active)	
O=[N+]([O-])c1cccc2cn[nH]c12		0.99% (inactive)
CC(C)[C@@H]1CC[C@@H](C)C[C@@H]1P(=O)(c1ccccc1)c1ccccc1		9.99% (inactive)
C=CCN1CCc2c(cc(O)c(O)c2Br)[C@@H](c2ccccc2)C1		-12.2% (inactive)
CCN1C(=O)C=CC1=O		-11.6% (inactive)

Reference: PubChem BioAssay (NCATS)
